From PubChem BioAssay
An excerpt weighted towards active compounds, which were near 1.4% of everything screened.
p53 reactivator – mutant p53 re-activation in reporter cells. H1299 p53-A138V BP100-luciferase reporter, luminescence, 24 h. Potency, µM (highest dose often 92.2 µM), without a hit: at the top dose activity change, positive = activation, usual class: activators. hit rate 0.063% among 320,000. AID 504706; also: potency is read from the fitted curve at half-maximal effect; % of control where 0% means no effect; nearly all actives have a fitted effect of over 45% in size
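p53-null H1299 cells stably carrying temperature-sensitive p53-A138V and a BP100-luciferase reporter were pinned with compounds (4-point, 1:5 series) and held 24 hrs at 37 deg C. Luminescence was read 10 min after detection reagent.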
TSHR antag – human thyrotropin receptor antagonism; P16473; TSHR-expressing cells, TSH-stimulated cAMP HTRF, 2 h; stronger effect = lower value; activity change, negative = inhibition, % at 11.5 µM; hit rate 0.2% among 330,000; AID 504810;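 active = activity change below a set negative limit, meaning inhibition stronger than a set level, cut at about -70% in these data; inconclusive = activity change between two set negative limits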; also: % is scaled to controls: 0 for no effect and ±100 for the full control effect
Target sequence (P16473 whole entry, looked up): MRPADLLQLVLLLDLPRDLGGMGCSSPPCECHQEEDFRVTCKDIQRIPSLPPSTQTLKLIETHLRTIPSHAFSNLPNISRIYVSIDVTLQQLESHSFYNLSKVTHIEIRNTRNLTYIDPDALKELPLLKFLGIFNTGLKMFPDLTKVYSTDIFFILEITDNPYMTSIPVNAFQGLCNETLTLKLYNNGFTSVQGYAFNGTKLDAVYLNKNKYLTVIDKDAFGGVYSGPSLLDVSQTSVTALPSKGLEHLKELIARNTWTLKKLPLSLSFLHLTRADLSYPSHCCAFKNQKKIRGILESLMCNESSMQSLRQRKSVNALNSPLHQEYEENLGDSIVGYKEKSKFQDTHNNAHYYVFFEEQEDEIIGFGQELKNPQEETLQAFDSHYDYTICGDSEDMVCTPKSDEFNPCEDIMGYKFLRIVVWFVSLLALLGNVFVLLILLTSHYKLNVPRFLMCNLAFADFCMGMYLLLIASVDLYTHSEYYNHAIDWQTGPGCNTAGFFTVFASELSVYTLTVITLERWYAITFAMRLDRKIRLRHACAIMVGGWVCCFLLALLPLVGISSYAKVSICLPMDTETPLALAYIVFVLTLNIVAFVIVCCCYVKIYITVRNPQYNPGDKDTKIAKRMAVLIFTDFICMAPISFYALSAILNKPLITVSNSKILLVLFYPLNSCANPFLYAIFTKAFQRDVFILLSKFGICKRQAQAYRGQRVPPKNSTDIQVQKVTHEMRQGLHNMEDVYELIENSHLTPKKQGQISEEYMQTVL
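Antagonism was scored as loss of TSH-driven cAMP in TSHR cells, stimulated with 4nM TSH (EC80) for 2 hours at 37 deg C and detected by homogeneous HTRF competition immunoassay.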
BRCA1 expr up – increases BRCA1 expression. hit rate 1.1% among 380,000. MCF7-BRCA1-FFLuc reporter, luminescence, 48 h; response scale: scaled: vehicle 0%, 10 µM genistein 100%. Potency, µM (series often up to 46.1 µM), without a hit: top-dose activation, actives largely listed as activators. AID 624202; also: potency is read from the fitted curve at half-maximal effect; nearly all actives have a fitted effect of over 80% in size
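MCF7-BRCA1-FFLuc, 2000 cells/well; 2 h attach, 37 °C/5% CO2; compound 48 h; luciferase substrate 15 min; luminescence end-point. Norm. to genistein 10 microM max activation and DMSO; concentration-response curves fitted.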
GLS inhibitor – glutaminase GLS (human) inhibition. O94925. GLS enzymatic activity, qHTS titration. Potency, µM (highest dose often 45.5 µM), for inactives: at the highest dose activity change, negative = inhibition, hits mostly inhibitors. hit rate 0.21% among 410,000. AID 624170; also: potency is read from the fitted curve at half-maximal effect; % is scaled to controls: 0 for no effect and ±100 for the full control effect
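hKGA in 45 mM KH2PO4 pH 8.2, 0.02% Tween-20 with pin-transferred compounds; 1 mM L-glutamine (stock) plus glutamate oxidase/HRP/Amplex Red coupling added. Fluorescence read initially and after 30 min at RT.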
TCR activator – T cell receptor activation | primary human leukocytes, anti-CD3, IL-2 HTRF, 48 h | Potency, µM (titrated, usually from 9.22 µM), without a hit: top-dose activation of IL-2 secretion, hits mostly activators | 330,000 tested, under 10 active | AID 504894; also: % of control where 0% means no effect
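TCR engagement came from a-CD3 beads alone, with compounds added to primary human leukocytes for 48 hr. Secreted IL-2 bridged europium cryptate- and d2-labelled anti-IL-2 antibodies, giving FRET emission at 665nm after 320nm excitation.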
N370S GC – N370S glucocerebrosidase modulation, Gaucher chaperone candidate; N370S GC spleen homogenate, 4MU-glucoside fluorescence; Potency, µM (series often up to 59.4 µM), for inactives: at the top dose activity change, negative = inhibition, hits mostly inhibitors; hit rate 0.092% among 330,000; AID 2101;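 also: potency is read from the fitted curve at half-maximal effect; 0% = full enzyme activity and -100% = no enzyme basal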
Starred values were filed as active, the others as inactive; ? = inconclusive; / = no result given; [ ] = remark or other dose. Unless noted, calls follow the shape of the dose curve; as a rule, active = well fitted curve in the direction sought with a large enough effect; inconclusive = small, poorly fitted or top-dose-only effect, or another doubt; inactive = no such curve, though single readings can be large; an effect the other way counts as inactive or inconclusive.

SMILES	p53 reactivator	TSHR antag	BRCA1 expr up	GLS inhibitor	TCR activator	N370S GC
Cc1ccc(C(=O)c2cc(O)c(O)c([N+](=O)[O-])c2)cc1	/	/	/	17%	/	/
COc1ccc(/C=C2\CCc3ccccc3C2=O)cc1OC	?	-4	-4%	-5%	-1%	11%
O=C(Nc1ccccc1F)c1ccc(Br)o1	?	7	11%	0%	-8%	2%[89.1 µM]
COc1ccc(C(=O)N/N=C/C(=O)c2ccccc2)cc1	/	-17	5.6µM*	3%	3%	-3%
C[C@@H]1CC[C@]2(C(=O)O[C@@H]3O[C@H](CO)[C@@H](O)[C@H](O)[C@H]3O)CC[C@]3(C)C(=CCC4[C@@]5(C)C[C@@H](O)[C@H](O)[C@@](C)(C(=O)O[C@@H]6[C@H](O)C[C@@]7(C)C(CC[C@]8(C)C7CC=C7[C@H]9[C@](C(=O)O[C@@H]%10O[C@H](CO)[C@@H](O)[C@H](O)[C@H]%10O)(CC[C@@H](C)[C@@]9(C)O)CC[C@]78C)[C@@]6(CO)C(=O)O)C5CC[C@]43C)[C@@H]2[C@]1(C)O (stereo partly drawn)	-4%	56	3%	7.1µM*	-6%	/
O=S(=O)(c1ccc2c(c1)OCO2)N1CCN(c2nc(-c3cccs3)nc3ccccc23)CC1	/	/	32%	/	/	/
O=C(NC(=S)Nc1cccnc1Cl)c1ccc(F)cc1	?	0	10µM*	-14%	2%	1%
Cc1cc(C)cc(OC(C)C(=O)NCCCn2ccnc2)c1 (stereo not drawn)	-1%	-104*	-19%	21%	-1%	4%
O=C(COc1ccccc1C(=O)Nc1ccccc1)Nc1ccc2ccccc2c1	/	/	-44%	/	/	/
O=c1[nH]c2c(-c3nc(-c4ccc(F)cc4)cs3)c(O)cn2c2ccc(Br)cc12	/	/	-23%	/	/	/
Cc1ccc(OCC(=O)N(Cc2ccco2)Cc2ccco2)cc1C	/	/	/	-8%	/	/
COc1ccc(/C(N)=N/OC(=O)Cc2cccs2)cc1	?	-8	8.9µM*	-14%	3%[46.1 µM]	10%
COc1cc2c(NC3CCN(C)CC3)nc(N3CCCN(C)CC3)nc2cc1OCCN(C)C	/	/	-7%	/	/	/
CCS(=O)(=O)c1ncc(Cl)c(C(=O)Nc2ccc(S(=O)(=O)N(C)c3ccccc3)cc2)n1	-21%	-92*	-11%	?	-5%	2%
Clc1ccc(OCc2nc(-c3ccncc3)no2)cc1	?	20	11µM*	14%	/	6%
FC(F)(F)C(F)(F)C(F)(F)C(F)(F)C(F)(F)C(F)(F)C(F)(F)C(F)(F)Br	/	/	/	-9%	/	/
O=S(=O)(NC1c2cccc3cccc(c23)C1N1CCNCC1)c1ccc(Cl)cc1 (stereo not drawn)	6%	6	-27%	-2%	0%	7.1µM*
CCOC(=O)CCCC(=O)N1CCN(/[N+]([O-])=N/Oc2ccc([N+](=O)[O-])cc2[N+](=O)[O-])CC1	/	/	-3%	/	/	/
Cc1nnc(NCc2ccco2)s1	0%	3	1%	-4%	-10%	-20%
C/C(=N\NC(=O)c1csc(C)c1C)c1ccc(C)s1	?	-6	10µM*	16%	-2%[46.1 µM]	1%
CCc1ccc(C(=O)N/N=C/c2cccc3ccccc23)nc1	32µM*	-3	?	-15%	-1%[46.1 µM]	-1%
COc1ccccc1NC(=O)c1ccccc1Nc1ccccc1	6%	6	-22%	-17%	2%	0%
CC(=O)OCC(NC(=O)C(C)NC(=O)OC(C)(C)C)C1OC(n2ccc(=O)[nH]c2=O)C(OC(C)=O)C1OC(C)=O (stereo not drawn)	/	/	/	/	/	1%
CC(C)Oc1ccc(Nc2ncnc3ccccc23)cc1	-11%	6	2.5µM*	1%	5%	-8%
CCOC(=O)Nc1ccc2c(c1)ncn2C1CCCCC1	13%	-6	13µM*	-4%	-12%	7%
SMILES	p53 reactivator	TSHR antag	BRCA1 expr up	GLS inhibitor	TCR activator	N370S GC
CC(=O)N1c2ccc(S(=O)(=O)NCCC(=O)Nc3cccc(Cl)c3)cc2CC1C (stereo not drawn)	1%	-126*	-8%	-9%	3%	-15%
COc1ccc(OCc2cc(C(=O)N(C)Cc3cc(C)no3)no2)c(Cl)c1	?	-17	4µM*	-8%	4%	-1%
O=C(NCCC(=O)N1CCCCCCC1)c1ccc(Br)cc1	12%	4	3%	-1%	-4%	/
CS(=O)(=O)c1ncc(Cl)c(C(=O)Nc2ccc(N3CCOCC3)cc2)n1	-34%	-8	-37%	-24%	11%	-3%
Cc1ccccc1C(=O)N1CCN(CCc2ccccn2)CC1	/	/	/	1%	/	/
CCC1CCCCN1S(=O)(=O)c1ccc(NC(=O)C2CC(=O)N(C(C)(C)C)C2)cc1 (stereo not drawn)	/	/	11µM*	0%	5%	/
O=C(c1cc(-c2ccc(Cl)c(Cl)c2)on1)N1CCOCC1	29%	5	1.3µM*	5%	-4%	0%
CCOC(=O)N1CCN(C(=O)c2ccc3c(c2)sc2nc(-c4ccccc4)cn23)CC1	?	-3	10µM*	22%	-1%	-3%
CC(NC(=O)c1cc(COc2ccc(-n3cncn3)cc2)on1)c1ccc(F)cc1 (stereo not drawn)	/	/	13µM*	-2%	/	/
CC1CCN(C(=O)COC(=O)c2c[nH]c3ccccc23)CC1	13%	-9	7.1µM*	0%	0%	7%
O=C(Nc1nnc([C@@H]2C[C@H](O)[C@@H](CO)O2)s1)Nc1ccccc1F	/	/	6.3µM*	-1%	/	/
O=C(/C=C/c1ccc2c(c1)OCO2)N1CCCCC1	24%	4	3.5µM*	56%	1%	1%
CCC(C(=O)Nc1ccc(C(=O)OC)cc1)n1nc(-c2ccc(C)cc2)c2c(c1=O)CCCC2 (stereo not drawn)	/	/	-36%	7%	/	/
O=C(Nc1ccncc1)c1cnn2c1NC(=C1CC1)C=C2C(F)F	/	/	13%	/	/	/
COc1ccc2c(c1)CCc1c(C(=O)NCc3ccco3)noc1-2	?	-10	6.3µM*	1%	3%	5%
CCN(CC)c1ccc(NC(=O)c2ccc(Br)o2)cc1	?	-10	2.8µM*	40%	-2%	2%
COC(=O)c1sc(-c2ccc(Cl)cc2)cc1N	6%	-8	4µM*	-3%	5%	4%
CCCN1C(=O)c2ccccc2NC1c1ccc(OC)c(COc2cccc(OC)c2)c1 (stereo not drawn)	/	/	-18%	/	/	/
CN(C)CCN(Cc1ccco1)C(=O)c1cc2c(s1)-c1ccccc1OC2	/	/	/	-7%	/	/
Cc1ccccc1-c1nccc(NCCN2CCOCC2)n1	/	/	/	/	/	-1%
CC(C)(C)c1ccc(C(=O)C[n+]2ccccc2Cl)cc1	/	/	7.9µM*	/	/	/
O=C(Nc1cccc(Cl)c1)c1cnccn1	18%	8	73%	1%	/	-3%
Cc1cccc2cc(/C=N/NC(=O)c3ccccc3O)c(Cl)nc12	0%	-72*	-1%	2%	-4%[46.1 µM]	-5%
CCOc1ccccc1CNC(=O)c1ccc(Cn2c(SCc3ccccc3)nc3cccnc32)cc1	/	/	/	-4%	/	/
COc1ccc(Nc2oc(-c3cccs3)nc2C#N)cc1	7%	14	1.4µM*	1%	-5%	-25%
